# Measurements: PubChem BioAssay (NCI)
# About 83,000 compounds went through this panel and 20% of them were active in at least one assay; those are over-represented in the sample as a whole.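 Single-concentration screen, 48 h exposure, 96-well plates. Endpoint: percent growth. Below 10 = active.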 Activity calls are given as the source filed them.
# Tested on: M14 melanoma
# Assay: NCI-60 one-dose screen, 48 h (100 = growth as untreated, 0 = no growth, -100 = all killed)
# Details: 10 µM unless noted
row,Structure (SMILES),growth
1,CC1(C)CC[C@]2(C(=O)O)CC[C@]3(C)C(=CCC4[C@@]5(C)C[C@@H](O)[C@@H]6OC(c7ccccc7O)OC[C@@]6(C)C5CC[C@]43C)C2C1 (stereo partly drawn),43.3% (inactive)
2,CN(c1ccc(Br)cc1)S(=O)(=O)c1ccc(-c2cnc(C3CC3)o2)cc1,8.2% (active)
3,CN1CCN(c2nc(-c3csc(-c4ccncc4)n3)cc3ccccc23)CC1,-18.5% (active)
4,O=C(O)c1ccc(-n2cc(CNc3ccc(F)cc3)c(-c3ccc(C(F)(F)F)cc3)n2)cc1,92.6% (inactive)
5,CSc1nccc(-c2c(-c3ccc(F)c(OCc4ccc(F)cc4)c3)nc3sccn23)n1,89% (inactive)
6,O=C(COc1ccc(C2SCC(=O)N2c2ccccc2)cc1)c1ccccc1 (stereo not drawn),102% (inactive)
7,O=C(O)CNS(=O)(=O)c1ccc(Oc2ccc(S(=O)(=O)NCC(=O)O)cc2)cc1,100% (inactive)
8,Cn1nc(Nc2ccccc2)c(C(=O)NN)c1N,101% (inactive)
9,COc1cc(/C=N/n2cnc3oc(-c4ccccc4)cc3c2=N)cc(CN2CCN(C)CC2)c1O,103% (inactive)
10,CC(C)SC1=NC(=C(C(=N1)NC2=ClC=CC=C2)C#N)C3=CC=CC=C3,89.1% (inactive)
11,NS(=O)(=O)c1ccc(Nc2nc(N/N=C/c3ccc(F)cc3)nc(Nc3ccccc3)n2)cc1,57.9% (inactive)
12,C#C[C@]1(O)CC[C@H]2[C@@H]3CC=C4c5sc(Nc6cccc(C)n6)nc5CC[C@]4(C)[C@H]3CC[C@@]21C,-29.8% (active)
13,CNC(=O)c1cc(Oc2ccc3nc(NC(=O)c4cc(C)cc(C)c4)sc3c2)ccn1,53.6% (inactive)
